Assay results: PubChem BioAssay (EPA / NIEHS)
Inconclusive results are not listed. Active and inactive are the calls of the source. Rule for the calls: active = hit-call score of the fitted dose curve at least 0.9, where 1 is the maximum; inconclusive = response in the unintended direction; inactive = score below 0.9.

Experiments:
[1] = ATG_Hpa5_TRANS: Attagene TRANS-FACTORIAL HepG2 Assay for human GAL4-Hpa5 Hepatocyte Transcription Factor Basal Promoter (AID 2282975); conditions: HepG2 Attagene GAL4-Hpa5 transcription reporter;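 note: hits are increases in reporter mRNA over DMSO baseline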
In short: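 Basal-promoter GAL4 background control within the HepG2 trans-factorial panel of transiently transfected reporter units. Reporter mRNA is measured 24 h after dosing by RT-PCR and capillary electrophoresis, fitted for gain of signal versus DMSO.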

[2] = target: Estrogen-related receptor gamma (Homo sapiens) (UniProt P62508); assay: ATG_ERRg_TRANS: Attagene TRANS-FACTORIAL HepG2 Assay for human Estrogen-Related Receptor gamma (ERRg) (AID 2282977); conditions: HepG2 Attagene TRANS reporter, ERRg transactivation;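 note: hits increase reporter signal over DMSO so potencies reflect activators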
Estrogen-related receptor gamma (Homo sapiens), sequence (P62508 whole entry, looked up, the tested form may be a part): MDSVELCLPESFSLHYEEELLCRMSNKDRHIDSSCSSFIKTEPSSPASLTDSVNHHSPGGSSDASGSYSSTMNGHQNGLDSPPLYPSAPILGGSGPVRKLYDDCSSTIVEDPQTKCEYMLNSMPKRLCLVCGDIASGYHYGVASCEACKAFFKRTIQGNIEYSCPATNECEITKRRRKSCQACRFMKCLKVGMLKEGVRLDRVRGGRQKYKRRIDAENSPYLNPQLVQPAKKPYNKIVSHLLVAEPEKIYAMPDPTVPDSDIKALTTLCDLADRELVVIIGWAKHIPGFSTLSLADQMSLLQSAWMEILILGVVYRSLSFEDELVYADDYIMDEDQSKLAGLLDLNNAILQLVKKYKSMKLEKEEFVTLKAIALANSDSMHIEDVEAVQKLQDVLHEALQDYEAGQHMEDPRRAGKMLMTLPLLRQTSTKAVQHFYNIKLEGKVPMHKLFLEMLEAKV
In short: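 Transfect HepG2 with multiple GAL4-UAS reporter transcription units; dose chemicals 24 h; isolate RNA, reverse-transcribe with oligo(dT), PCR-amplify, label with 6-FAM, digest with HpaI; size fragments by capillary electrophoresis. DMSO serves as negative control.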

[3] = target: Glucocorticoid receptor (Homo sapiens) (UniProt P04150); assay: ATG_GR_TRANS: Attagene TRANS-FACTORIAL HepG2 Assay for human Glucocorticoid Receptor (GR) (AID 2282978); conditions: HepG2 Attagene TRANS GR reporter, mRNA transcription;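 note: activators score as hits since higher reporter transcript over DMSO is fitted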
Glucocorticoid receptor (Homo sapiens), sequence (P04150 whole entry, looked up, the tested form may be a part): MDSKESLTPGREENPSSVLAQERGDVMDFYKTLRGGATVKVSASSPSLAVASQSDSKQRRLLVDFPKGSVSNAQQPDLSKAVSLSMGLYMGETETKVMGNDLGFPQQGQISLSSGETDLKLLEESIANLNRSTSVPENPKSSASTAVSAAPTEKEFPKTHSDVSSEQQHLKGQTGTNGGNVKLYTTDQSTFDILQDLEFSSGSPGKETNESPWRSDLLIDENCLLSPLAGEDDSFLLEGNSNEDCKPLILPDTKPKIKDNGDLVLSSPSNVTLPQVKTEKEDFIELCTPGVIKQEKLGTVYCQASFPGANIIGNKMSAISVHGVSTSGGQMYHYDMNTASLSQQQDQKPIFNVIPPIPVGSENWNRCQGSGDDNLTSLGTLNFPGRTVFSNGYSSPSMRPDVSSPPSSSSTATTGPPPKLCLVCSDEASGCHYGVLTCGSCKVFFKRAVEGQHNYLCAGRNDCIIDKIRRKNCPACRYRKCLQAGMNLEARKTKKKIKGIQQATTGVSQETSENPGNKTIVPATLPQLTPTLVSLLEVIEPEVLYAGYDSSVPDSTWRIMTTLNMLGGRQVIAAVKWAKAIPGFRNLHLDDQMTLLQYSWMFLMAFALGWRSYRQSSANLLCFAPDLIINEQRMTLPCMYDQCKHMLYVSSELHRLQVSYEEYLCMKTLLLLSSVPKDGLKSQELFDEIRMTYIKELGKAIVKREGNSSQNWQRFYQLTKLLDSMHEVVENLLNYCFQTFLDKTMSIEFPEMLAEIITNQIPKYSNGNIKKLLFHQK
In short: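 HepG2 cells transiently transfected with GAL4-UAS reporter units and exogenous GR-Gal4 chimera, dosed 24 h. Reporter mRNA by RT-PCR, FAM labeling, HpaI digest and capillary electrophoresis; gain-of-signal fit versus DMSO.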

[4] = target: Bile acid receptor (Homo sapiens) (UniProt Q96RI1); assay: ATG_FXR_TRANS: Attagene TRANS-FACTORIAL HepG2 Assay for Farnesoid X Receptor (FXR) (AID 2282979); conditions: HepG2 Attagene TRANS FXR-GAL4 reporter transcription;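 note: hits raise reporter mRNA above DMSO so AC50 marks FXR activation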
Bile acid receptor (Homo sapiens), sequence (Q96RI1 whole entry, looked up, the tested form may be a part): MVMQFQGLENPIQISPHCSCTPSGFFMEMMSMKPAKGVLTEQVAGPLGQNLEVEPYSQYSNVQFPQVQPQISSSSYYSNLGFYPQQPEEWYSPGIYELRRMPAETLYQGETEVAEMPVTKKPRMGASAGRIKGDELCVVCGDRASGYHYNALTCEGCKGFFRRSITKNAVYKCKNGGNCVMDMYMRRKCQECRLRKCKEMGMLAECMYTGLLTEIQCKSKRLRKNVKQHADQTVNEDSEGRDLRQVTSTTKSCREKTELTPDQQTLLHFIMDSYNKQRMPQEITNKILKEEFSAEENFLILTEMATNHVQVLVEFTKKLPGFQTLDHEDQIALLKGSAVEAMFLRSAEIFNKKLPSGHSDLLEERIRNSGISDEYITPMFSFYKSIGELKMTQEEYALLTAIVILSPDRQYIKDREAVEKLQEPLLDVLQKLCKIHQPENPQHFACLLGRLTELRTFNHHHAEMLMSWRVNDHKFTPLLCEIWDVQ
In short: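 Chimeric FXR-GAL4 activity in transiently transfected human HepG2 liver cells is scored as induction of reporter mRNA after 24 h of dosing. Detection uses RT-PCR with fluorescent labelling and capillary electrophoresis, with DMSO serving as baseline.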

[5] = target: Oxysterols receptor LXR-alpha (Homo sapiens) (UniProt Q13133); assay: ATG_LXRa_TRANS: Attagene TRANS-FACTORIAL HepG2 Assay for human Liver X Receptor alpha (LXRa) (AID 2282980); conditions: HepG2 Attagene TRANS reporter, LXRa transactivation
Oxysterols receptor LXR-alpha (Homo sapiens), sequence (Q13133 whole entry, looked up): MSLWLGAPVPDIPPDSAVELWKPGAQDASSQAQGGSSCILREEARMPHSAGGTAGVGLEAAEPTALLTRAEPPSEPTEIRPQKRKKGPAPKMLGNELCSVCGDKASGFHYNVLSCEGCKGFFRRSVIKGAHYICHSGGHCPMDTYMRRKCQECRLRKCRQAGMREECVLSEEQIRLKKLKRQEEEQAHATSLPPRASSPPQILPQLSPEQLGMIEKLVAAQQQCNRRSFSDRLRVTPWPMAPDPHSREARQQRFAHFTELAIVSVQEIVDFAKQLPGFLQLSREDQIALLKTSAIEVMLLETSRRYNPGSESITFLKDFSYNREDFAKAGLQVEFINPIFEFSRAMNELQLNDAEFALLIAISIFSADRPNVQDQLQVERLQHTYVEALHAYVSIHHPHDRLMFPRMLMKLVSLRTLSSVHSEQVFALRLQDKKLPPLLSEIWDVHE
In short: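 Transient HepG2 transfectants, 24 h dosing, RT-PCR/CE mRNA reporter quantitation; gain-of-signal vs DMSO.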

[6] = target: Oxysterols receptor LXR-beta (Homo sapiens) (UniProt P55055); assay: ATG_LXRb_TRANS: Attagene TRANS-FACTORIAL HepG2 Assay for human Liver X Receptor beta (LXRb) (AID 2282981); conditions: HepG2 Attagene TRANS GAL4-LXRb reporter, mRNA
Oxysterols receptor LXR-beta (Homo sapiens), sequence (P55055 whole entry, looked up, the tested form may be a part): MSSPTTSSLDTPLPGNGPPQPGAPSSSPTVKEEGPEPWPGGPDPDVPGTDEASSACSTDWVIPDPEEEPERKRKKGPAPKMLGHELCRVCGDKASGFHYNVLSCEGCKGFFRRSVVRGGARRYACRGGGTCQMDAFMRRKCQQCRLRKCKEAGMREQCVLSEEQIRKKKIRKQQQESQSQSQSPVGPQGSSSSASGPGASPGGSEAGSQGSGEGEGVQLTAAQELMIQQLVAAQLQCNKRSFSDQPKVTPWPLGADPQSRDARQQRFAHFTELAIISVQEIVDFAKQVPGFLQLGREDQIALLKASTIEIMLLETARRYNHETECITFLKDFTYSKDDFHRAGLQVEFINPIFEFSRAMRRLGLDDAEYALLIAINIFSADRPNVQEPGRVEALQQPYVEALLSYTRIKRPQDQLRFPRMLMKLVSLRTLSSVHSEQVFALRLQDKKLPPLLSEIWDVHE
In short: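 In this TRANS format, exogenous chimeric NR-Gal4 protein activity, not endogenous factors, drives reporter expression in transfected human HepG2 cells. Exposure lasted 24 h; reporter mRNA was read by fluorescent capillary electrophoresis.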

[7] = ATG_M_32_TRANS: Attagene TRANS-FACTORIAL HepG2 Assay for M32 Transcription Factor (Internal Marker) (AID 2282984); conditions: HepG2 Attagene TRANS M32 internal marker reporter
In short: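 Human hepatoma HepG2, transient MRTU transfection, 24 h treatment. RNA → RT-PCR → fluorescent primer extension → HpaI digest (2 h, 37 C) → CE. Positive-direction fit vs DMSO.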

[8] = ATG_GAL4_TRANS: Attagene TRANS-FACTORIAL HepG2 Assay for GAL4 (Internal Marker) (AID 2282976); conditions: HepG2 Attagene TRANS GAL4 internal marker reporter
In short: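 Fluorescence from capillary electrophoresis of labelled RT-PCR products quantifies reporter mRNA induction after 24 h dosing of HepG2 cells carrying transfected GAL4-UAS reporter transcription units. Vehicle DMSO serves as baseline.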

[9] = ATG_M_06_TRANS: Attagene TRANS-FACTORIAL HepG2 Assay for M06 Transcription Factor (Internal Marker) (AID 2282983); conditions: HepG2 Attagene TRANS M06 internal marker reporter
In short: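 Measured by capillary electrophoresis of fluorescently labelled RT-PCR products, this endpoint reflects reporter mRNA in HepG2 cells harbouring exogenous NR-GAL4 reporter constructs after 24 h exposure, with DMSO as baseline.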

[10] = target: Hepatocyte nuclear factor 4-alpha (Homo sapiens) (UniProt P41235); assay: ATG_HNF4a_TRANS: Attagene TRANS-FACTORIAL HepG2 Assay for human Hepatocyte Nuclear Factor 4 alpha (HNF4a) (AID 2282982); conditions: HepG2 HNF4a transactivation reporter, mRNA readout
Hepatocyte nuclear factor 4-alpha (Homo sapiens), sequence (P41235 whole entry, looked up, the tested form may be a part): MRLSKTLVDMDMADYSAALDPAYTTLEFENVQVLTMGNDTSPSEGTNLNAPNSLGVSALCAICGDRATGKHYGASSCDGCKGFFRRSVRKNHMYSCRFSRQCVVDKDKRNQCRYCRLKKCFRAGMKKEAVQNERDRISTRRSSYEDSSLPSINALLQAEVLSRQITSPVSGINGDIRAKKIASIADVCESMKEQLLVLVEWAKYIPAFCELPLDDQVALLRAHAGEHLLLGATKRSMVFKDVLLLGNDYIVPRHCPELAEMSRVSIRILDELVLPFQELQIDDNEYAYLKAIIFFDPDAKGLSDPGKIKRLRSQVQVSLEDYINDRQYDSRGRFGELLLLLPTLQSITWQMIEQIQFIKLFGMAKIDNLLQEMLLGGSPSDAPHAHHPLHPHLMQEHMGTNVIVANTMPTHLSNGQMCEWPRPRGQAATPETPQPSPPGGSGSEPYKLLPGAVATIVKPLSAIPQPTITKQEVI
In short: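 Cells used were human HepG2, transiently carrying GAL4-UAS reporter units read out against exogenous NR-GAL4 chimeras. Reporter transcript levels after 24 h dosing were quantified by fluorescent RT-PCR and capillary electrophoresis.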

Measured: AC50

COc1cc(OC)nc(NC(=O)NS(=O)(=O)c2ncccc2OCC(F)(F)F)n1
not listed: [8] | [9] | [10]
inactive: all other assays above

COP(=S)(OC)SCn1nnc2ccccc2c1=O
inactive: [1] | [8] | [2] | [5] | [9] | [7]

CCOC(=O)C(C)OC(=O)c1cc(Oc2ccc(C(F)(F)F)cc2Cl)ccc1[N+](=O)[O-] (stereo not drawn)
inactive: [1] | [2] | [3] | [5] | [9]

N#CN=C1SCCN1Cc1ccc(Cl)nc1
inactive: [1] | [2] | [3] | [5] | [10] | [7]

CS(=O)(=O)c1ccc(C(=O)C2C(=O)CCCC2=O)c([N+](=O)[O-])c1
not listed: [2] | [8]
inactive: all other assays above

CC(C)=CC1C(C(=O)OCc2coc(Cc3ccccc3)c2)C1(C)C (stereo not drawn)
inactive: [1] | [3] | [4] | [5] | [10] | [9]

CS(=O)(=O)c1cc(C(F)(F)F)ccc1C(=O)c1cnoc1C1CC1
inactive: [1] | [2] | [3] | [5] | [6] | [7]

CC(C)NC(=O)N1CC(=O)N(c2cc(Cl)cc(Cl)c2)C1=O
not listed: [3] | [4] | [10]
inactive: all other assays above

CC(C)C1(C)N=C(c2ncccc2C(=O)O)NC1=O (stereo not drawn)
inactive: [1] | [3] | [4] | [5] | [6] | [10]

CC(C)N1C(=O)c2ccccc2NS1(=O)=O
active: [5] 50 µM
inactive: [1] | [2] | [3] | [9] | [7]

CCCCC(C#N)(Cn1cncn1)c1ccc(Cl)cc1 (stereo not drawn)
not listed: [4] | [5] | [8]
inactive: all other assays above

CO/N=C(/C1=NOCCO1)c1ccccc1Oc1ncnc(Oc2ccccc2Cl)c1F
inactive: [3] | [4] | [5] | [10] | [7]

Cc1ccc(N=CN(C)C=Nc2ccc(C)cc2C)c(C)c1
inactive: [3] | [9]

COC(=O)N(C(=O)N1CO[C@@]2(C(=O)OC)Cc3cc(Cl)ccc3C2=N1)c1ccc(OC(F)(F)F)cc1
inactive: [2] | [3] | [10] | [7]

CCOc1nc(C(Cl)(Cl)Cl)ns1
inactive: [2] | [5] | [6]

CCC(C)n1c(=O)[nH]c(C)c(Br)c1=O (stereo not drawn)
inactive: [2] | [4] | [10]

C=CCOC(=O)C(C)(C)OC(=O)c1cc(-n2c(=O)cc(C(F)(F)F)n(C)c2=O)ccc1Cl
inactive: [2]

O=P(O)(O)CCCl
inactive: [4] | [5] | [10] | [9] | [7]

CCCCC(O)(Cn1cncn1)c1ccc(Cl)cc1Cl (stereo not drawn)
inactive: [2] | [9]

Nc1c(Cl)c(Cl)nc(C(=O)O)c1Cl
inactive: [1] | [3] | [10] | [7]

CCCC(=NOCC)C1=C(O)CC(CC(C)SCC)CC1=O (stereo not drawn)
inactive: [1] | [3] | [5] | [10] | [7]

Clc1cccc(C(Cl)(Cl)Cl)n1
inactive: [1] | [4] | [5] | [9] | [7]

CC1(C)CCC(=Cc2ccc(Cl)cc2)C1(O)Cn1cncn1 (stereo not drawn)
inactive: [8] | [3] | [5] | [6] | [9] | [7]

CNC(=O)Oc1cccc2ccccc12
inactive: [4] | [5] | [6]

CCOc1cc(C(C)(C)C)ccc1C1COC(c2c(F)cccc2F)=N1 (stereo not drawn)
inactive: [2] | [10] | [7]

Cc1cnc(C2=NC(C)(C(C)C)C(=O)N2)c(C(=O)O)c1 (stereo not drawn)
inactive: [5] | [10]

CCNP(=S)(OC)O/C(C)=C/C(=O)OC(C)C (stereo not drawn)
inactive: [5] | [10] | [9]

CCCCOCN(C(=O)CCl)c1c(CC)cccc1CC
not listed: [1] | [8] | [9]
inactive: all other assays above

CN/C(=N\[N+](=O)[O-])NCc1cnc(Cl)s1
inactive: [5] | [6] | [9] | [7]

COP(=S)(OC)Oc1ccc([N+](=O)[O-])c(C)c1
not listed: [1] | [6]
inactive: all other assays above

CNC(=O)N(C)c1nnc(C(C)(C)C)s1
inactive: [1] | [5] | [6] | [10] | [9] | [7]

CCN(CC)C(=O)C(C)Oc1cccc2ccccc12 (stereo not drawn)
inactive: [1] | [5] | [10] | [9] | [7]

CCSC(=O)N1CCCCCC1
inactive: [1] | [5] | [6] | [7]

COC(=O)NS(=O)(=O)c1ccc(N)cc1
inactive: [2] | [6] | [9]
